# Measurements as given in the supplement of paper PMC6411743.
# ± gives the standard deviation of the averaged measurements. About 6,200 targets were measured; listed, in parts, are those with the largest changes and a random draw of the rest.
# Compound: Nc1ncnc2c1ncn2[C@@H]1O[C@H](COP(=O)(O)OP(=O)(O)NP(=O)(O)O)[C@@H](O)[C@H]1O [adenylyl imidodiphosphate]
# Assay: NP40-soluble protein abundance relative to vehicle (solubility fold change) (ratio); higher = more soluble protein in presence of AMP-PNP
# Procedure, shortened: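 Jurkat crude lysate (Dounce-homogenised) was treated with eight concentrations from 0.1 to 10 mM for 10 min at room temperature, then 3 min at 37 °C. It was solubilised with 0.8% NP40 and benzonase (60 min, 4 °C) and ultracentrifuged, and the supernatant was TMT-labelled for LC-MS/MS. Intensities were vsn-normalised, and the value is the fold change against the NP40-processed vehicle per replicate, from three independent experiments.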
# Chain of UniProt Q12974 (Q12974 whole entry): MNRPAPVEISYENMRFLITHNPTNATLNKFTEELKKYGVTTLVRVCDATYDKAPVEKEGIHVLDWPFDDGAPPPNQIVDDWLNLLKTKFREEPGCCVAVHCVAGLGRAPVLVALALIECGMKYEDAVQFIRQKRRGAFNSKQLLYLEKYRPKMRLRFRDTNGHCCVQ
# Chain of UniProt O75367 (O75367 whole entry): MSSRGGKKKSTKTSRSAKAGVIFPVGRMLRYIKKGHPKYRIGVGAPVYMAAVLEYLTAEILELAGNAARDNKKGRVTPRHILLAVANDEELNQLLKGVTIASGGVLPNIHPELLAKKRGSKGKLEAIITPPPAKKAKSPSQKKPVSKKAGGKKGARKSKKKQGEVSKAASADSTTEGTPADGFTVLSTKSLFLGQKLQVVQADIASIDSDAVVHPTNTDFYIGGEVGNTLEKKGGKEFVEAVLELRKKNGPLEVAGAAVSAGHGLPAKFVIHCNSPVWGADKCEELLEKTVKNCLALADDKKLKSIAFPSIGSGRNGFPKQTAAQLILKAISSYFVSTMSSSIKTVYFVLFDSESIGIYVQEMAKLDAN
# Chain of UniProt P26368 (P26368 whole entry): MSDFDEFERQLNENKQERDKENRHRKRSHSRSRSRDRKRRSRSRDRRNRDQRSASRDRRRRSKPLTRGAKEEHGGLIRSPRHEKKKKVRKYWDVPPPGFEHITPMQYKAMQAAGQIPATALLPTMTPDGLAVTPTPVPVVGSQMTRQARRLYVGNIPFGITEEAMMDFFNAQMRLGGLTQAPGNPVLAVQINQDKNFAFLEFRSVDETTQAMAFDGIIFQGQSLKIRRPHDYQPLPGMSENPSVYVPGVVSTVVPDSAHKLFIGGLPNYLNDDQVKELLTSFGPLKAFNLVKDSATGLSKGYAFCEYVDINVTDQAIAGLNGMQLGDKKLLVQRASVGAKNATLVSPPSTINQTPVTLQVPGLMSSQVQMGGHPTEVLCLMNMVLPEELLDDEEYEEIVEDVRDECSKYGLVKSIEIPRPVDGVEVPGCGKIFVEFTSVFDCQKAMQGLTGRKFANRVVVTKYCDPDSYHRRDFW
# Chain of UniProt P14854 (P14854 whole entry): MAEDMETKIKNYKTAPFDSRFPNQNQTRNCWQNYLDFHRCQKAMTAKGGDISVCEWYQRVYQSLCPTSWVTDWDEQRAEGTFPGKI
# Chain of UniProt P07195 (P07195 whole entry, looked up): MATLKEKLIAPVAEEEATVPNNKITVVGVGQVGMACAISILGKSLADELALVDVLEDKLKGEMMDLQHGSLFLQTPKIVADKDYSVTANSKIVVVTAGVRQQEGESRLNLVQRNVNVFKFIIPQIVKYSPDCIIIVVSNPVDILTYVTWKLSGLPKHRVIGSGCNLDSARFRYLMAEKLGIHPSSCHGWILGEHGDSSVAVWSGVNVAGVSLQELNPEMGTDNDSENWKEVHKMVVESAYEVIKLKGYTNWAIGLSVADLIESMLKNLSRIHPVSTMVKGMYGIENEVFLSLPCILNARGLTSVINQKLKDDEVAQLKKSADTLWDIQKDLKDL
# Chain of UniProt O95630 (O95630 whole entry): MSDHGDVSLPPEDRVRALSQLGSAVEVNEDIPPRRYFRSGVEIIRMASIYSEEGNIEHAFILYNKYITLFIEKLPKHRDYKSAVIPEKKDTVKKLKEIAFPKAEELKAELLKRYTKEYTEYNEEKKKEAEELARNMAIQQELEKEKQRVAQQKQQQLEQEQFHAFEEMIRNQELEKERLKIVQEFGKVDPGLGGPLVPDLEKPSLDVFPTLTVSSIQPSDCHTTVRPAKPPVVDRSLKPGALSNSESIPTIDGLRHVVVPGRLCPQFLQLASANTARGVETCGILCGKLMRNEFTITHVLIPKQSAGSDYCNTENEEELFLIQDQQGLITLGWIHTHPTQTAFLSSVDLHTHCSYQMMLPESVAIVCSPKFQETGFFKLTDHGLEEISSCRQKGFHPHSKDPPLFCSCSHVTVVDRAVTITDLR
# Chain of UniProt O75368 (O75368 whole entry): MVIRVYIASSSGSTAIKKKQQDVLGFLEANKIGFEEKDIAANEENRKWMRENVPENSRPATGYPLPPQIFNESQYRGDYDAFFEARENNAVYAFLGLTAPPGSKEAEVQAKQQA
# Chain of UniProt P08559 (P08559 whole entry): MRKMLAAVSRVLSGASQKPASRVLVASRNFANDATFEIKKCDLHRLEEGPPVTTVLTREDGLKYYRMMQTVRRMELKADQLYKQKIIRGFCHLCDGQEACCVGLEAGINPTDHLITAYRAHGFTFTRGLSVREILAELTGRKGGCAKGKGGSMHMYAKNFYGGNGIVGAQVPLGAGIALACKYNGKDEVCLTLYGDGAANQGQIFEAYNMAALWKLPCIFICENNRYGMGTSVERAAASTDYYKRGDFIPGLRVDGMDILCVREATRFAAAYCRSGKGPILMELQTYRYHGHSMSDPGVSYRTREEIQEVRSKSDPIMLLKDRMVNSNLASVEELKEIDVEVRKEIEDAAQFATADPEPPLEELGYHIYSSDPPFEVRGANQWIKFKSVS
# Chain of UniProt P49005 (P49005 whole entry, one chain of several): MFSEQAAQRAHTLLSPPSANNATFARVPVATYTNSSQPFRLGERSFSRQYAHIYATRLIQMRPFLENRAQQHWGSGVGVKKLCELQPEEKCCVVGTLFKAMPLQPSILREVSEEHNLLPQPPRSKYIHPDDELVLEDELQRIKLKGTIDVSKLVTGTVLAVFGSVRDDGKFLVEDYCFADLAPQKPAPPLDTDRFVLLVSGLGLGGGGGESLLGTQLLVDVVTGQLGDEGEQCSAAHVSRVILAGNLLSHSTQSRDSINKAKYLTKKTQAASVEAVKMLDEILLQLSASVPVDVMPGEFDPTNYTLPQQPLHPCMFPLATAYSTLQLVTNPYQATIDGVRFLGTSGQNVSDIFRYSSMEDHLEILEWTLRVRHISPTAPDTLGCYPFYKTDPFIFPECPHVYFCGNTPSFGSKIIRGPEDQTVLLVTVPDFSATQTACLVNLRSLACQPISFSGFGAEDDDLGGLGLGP
# Chain of UniProt O95251 (O95251 whole entry): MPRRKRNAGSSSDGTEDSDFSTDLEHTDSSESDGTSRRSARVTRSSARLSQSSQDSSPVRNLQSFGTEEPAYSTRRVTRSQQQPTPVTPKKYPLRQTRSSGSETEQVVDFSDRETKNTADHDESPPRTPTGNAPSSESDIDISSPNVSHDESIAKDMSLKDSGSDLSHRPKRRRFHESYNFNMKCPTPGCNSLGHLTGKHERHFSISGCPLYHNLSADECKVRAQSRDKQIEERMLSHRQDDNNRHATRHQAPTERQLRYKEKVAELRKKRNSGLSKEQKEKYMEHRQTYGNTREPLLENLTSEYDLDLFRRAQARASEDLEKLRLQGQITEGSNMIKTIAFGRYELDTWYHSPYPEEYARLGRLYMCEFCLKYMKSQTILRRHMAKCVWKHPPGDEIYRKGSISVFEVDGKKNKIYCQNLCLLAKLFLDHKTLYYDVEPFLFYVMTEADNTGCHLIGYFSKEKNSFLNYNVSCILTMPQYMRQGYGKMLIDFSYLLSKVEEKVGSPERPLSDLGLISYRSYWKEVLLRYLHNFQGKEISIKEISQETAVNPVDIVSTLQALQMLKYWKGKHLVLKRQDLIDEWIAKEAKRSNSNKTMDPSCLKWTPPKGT
# Chain of UniProt P14649 (P14649 whole entry): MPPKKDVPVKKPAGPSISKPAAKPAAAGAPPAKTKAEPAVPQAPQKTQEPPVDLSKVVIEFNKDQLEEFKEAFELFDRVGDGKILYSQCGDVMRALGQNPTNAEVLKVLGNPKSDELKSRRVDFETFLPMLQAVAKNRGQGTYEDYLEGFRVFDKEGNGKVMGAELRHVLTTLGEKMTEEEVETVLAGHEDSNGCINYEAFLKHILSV
# Chain of UniProt P11166 (P11166 whole entry): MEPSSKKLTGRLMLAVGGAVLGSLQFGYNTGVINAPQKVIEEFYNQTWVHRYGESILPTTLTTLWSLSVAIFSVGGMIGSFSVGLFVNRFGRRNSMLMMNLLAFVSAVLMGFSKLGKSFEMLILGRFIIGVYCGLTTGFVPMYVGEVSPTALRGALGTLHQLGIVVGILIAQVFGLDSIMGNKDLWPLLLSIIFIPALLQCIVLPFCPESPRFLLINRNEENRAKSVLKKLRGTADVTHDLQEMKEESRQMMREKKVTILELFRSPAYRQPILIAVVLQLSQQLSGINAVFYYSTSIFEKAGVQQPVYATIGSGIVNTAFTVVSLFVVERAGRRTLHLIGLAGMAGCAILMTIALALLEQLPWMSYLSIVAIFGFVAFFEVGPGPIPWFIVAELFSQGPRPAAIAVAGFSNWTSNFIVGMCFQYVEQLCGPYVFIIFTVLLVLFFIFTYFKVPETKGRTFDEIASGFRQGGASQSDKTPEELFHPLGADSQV
# Chain of UniProt P28070 (P28070 whole entry): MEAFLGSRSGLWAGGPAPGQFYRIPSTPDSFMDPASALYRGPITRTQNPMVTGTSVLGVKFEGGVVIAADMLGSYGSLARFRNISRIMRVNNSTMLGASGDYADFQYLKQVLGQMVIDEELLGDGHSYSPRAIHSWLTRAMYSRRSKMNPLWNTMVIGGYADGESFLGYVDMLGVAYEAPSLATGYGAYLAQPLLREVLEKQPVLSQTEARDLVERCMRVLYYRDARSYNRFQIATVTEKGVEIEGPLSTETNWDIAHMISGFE
# Chain of UniProt P42696 (P42696 whole entry): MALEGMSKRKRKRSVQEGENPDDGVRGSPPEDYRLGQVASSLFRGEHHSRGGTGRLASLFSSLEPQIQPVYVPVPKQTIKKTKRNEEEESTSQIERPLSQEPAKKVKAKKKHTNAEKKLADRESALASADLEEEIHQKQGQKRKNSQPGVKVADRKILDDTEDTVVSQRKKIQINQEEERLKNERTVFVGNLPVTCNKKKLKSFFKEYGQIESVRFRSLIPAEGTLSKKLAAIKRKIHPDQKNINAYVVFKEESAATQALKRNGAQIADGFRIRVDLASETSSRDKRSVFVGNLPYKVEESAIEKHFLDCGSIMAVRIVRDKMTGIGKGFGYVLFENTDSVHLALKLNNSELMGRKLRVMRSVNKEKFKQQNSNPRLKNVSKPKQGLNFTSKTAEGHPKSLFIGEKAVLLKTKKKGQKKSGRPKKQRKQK
Target,NP40-soluble protein abundance (concentration: 1mM),NP40-soluble protein abundance (concentration: 2mM),NP40-soluble protein abundance (concentration: 4mM),NP40-soluble protein abundance (concentration: 6mM),NP40-soluble protein abundance (concentration: 8mM),NP40-soluble protein abundance (concentration: 10mM)
CDK6 (UniProt Q00534),0.987 ± 0.029,0.951 ± 0.022,0.959 ± 0.03,0.967 ± 0.012,0.945 ± 0.033,0.91 ± 0.029
PRIM2 (UniProt P49643),0.996 ± 0.022,0.954 ± 0.018,1 ± 0.013,1.02 ± 0.044,1.02 ± 0.027,1.02 ± 0.029
YBX1 (UniProt P67809),0.986 ± 0.088,1.22 ± 0.36,1.07 ± 0.12,1.23 ± 0.072,1.21 ± 0.031,1.34 ± 0.067
UniProt O95251|O95251-4,1.11 ± 0.031,1.17 ± 0.06,1.18 ± 0.063,1.2 ± 0.073,1.25 ± 0.077,1.36 ± 0.088
FASN (UniProt P49327),0.959 ± 0.021,0.874 ± 0.091,0.941 ± 0.026,0.913 ± 0.026,0.917 ± 0.035,0.896 ± 0.036
UniProt Q01085-2,0.997 ± 0.044,0.976 ± 0.057,0.992 ± 0.029,0.957 ± 0.037,0.9409 ± 0.0074,0.952 ± 0.032
AKT2 (UniProt P31751),0.974 ± 0.025,0.95 ± 0.043,0.969 ± 0.034,0.947 ± 0.031,0.969 ± 0.017,0.96 ± 0.044
UROS (UniProt P10746),1.04 ± 0.012,1.03 ± 0.015,1 ± 0.045,0.99 ± 0.029,0.975 ± 0.051,0.982 ± 0.075
COX6B1 (UniProt P14854),0.864 ± 0.041,0.926 ± 0.032,0.916 ± 0.063,0.86 ± 0.055,0.821 ± 0.016,0.839 ± 0.019
IGHMBP2 (UniProt P38935),1.17 ± 0.014,1.16 ± 0.05,1.22 ± 0.083,1.26 ± 0.086,1.33 ± 0.06,1.42 ± 0.12
HSPA14 (UniProt Q0VDF9),1.01 ± 0.046,0.998 ± 0.032,1.01 ± 0.034,1.012 ± 0.0091,1.03 ± 0.059,1.02 ± 0.049
HMGN2 (UniProt P05204),1.06 ± 0.04,1.15 ± 0.12,1.09 ± 0.05,1.25 ± 0.081,1.16 ± 0.21,1.54 ± 0.28
UniProt P36639|P36639-2|P36639-3|P36639-4,1 ± 0.037,0.988 ± 0.059,1.09 ± 0.085,1.03 ± 0.022,1.07 ± 0.012,1.06 ± 0.065
UniProt O96028|O96028-3|O96028-5,1.08 ± 0.034,1.16 ± 0.026,1.23 ± 0.033,1.32 ± 0.044,1.35 ± 0.03,1.47 ± 0.059
UniProt P26368|P26368-2,0.986 ± 0.075,1 ± 0.025,1.11 ± 0.069,1.24 ± 0.098,1.41 ± 0.09,1.51 ± 0.12
USP4 (UniProt Q13107),1 ± 0.018,0.967 ± 0.044,1 ± 0.046,0.97 ± 0.042,0.975 ± 0.039,0.942 ± 0.038
UniProt O75367|O75367-2|O75367-3,1.01 ± 0.066,1 ± 0.055,1.05 ± 0.075,1.15 ± 0.034,1.26 ± 0.092,1.44 ± 0.049
UniProt P16083|Q5TD07,1.02 ± 0.02,0.982 ± 0.074,0.988 ± 0.034,0.991 ± 0.02,0.993 ± 0.04,0.982 ± 0.052
PSMD2 (UniProt Q13200),0.891 ± 0.014,0.849 ± 0.068,0.854 ± 0.074,0.858 ± 0.087,0.851 ± 0.086,0.816 ± 0.12
P0DN76|Q01081 (UniProt Q01081+P0DN76),1.04 ± 0.065,1.06 ± 0.083,1.12 ± 0.05,1.29 ± 0.099,1.47 ± 0.18,1.51 ± 0.18

Target,NP40-soluble protein abundance (concentration: 1mM),NP40-soluble protein abundance (concentration: 2mM),NP40-soluble protein abundance (concentration: 4mM),NP40-soluble protein abundance (concentration: 6mM),NP40-soluble protein abundance (concentration: 8mM),NP40-soluble protein abundance (concentration: 10mM)
UniProt Q05519|Q05519-2,1.12 ± 0.031,1.18 ± 0.11,1.21 ± 0.088,1.26 ± 0.049,1.34 ± 0.16,1.51 ± 0.2
UniProt P55060|P55060-3,1 ± 0.012,1.02 ± 0.11,0.987 ± 0.032,1.01 ± 0.04,0.985 ± 0.027,1.02 ± 0.04
LDHB (UniProt P07195),1.01 ± 0.019,0.92 ± 0.025,0.947 ± 0.02,0.973 ± 0.036,0.969 ± 0.024,0.943 ± 0.013
METAP1 (UniProt P53582),1.05 ± 0.046,1.06 ± 0.081,1.16 ± 0.071,1.31 ± 0.046,1.37 ± 0.061,1.38 ± 0.074
UniProt P36402-5,0.952 ± 0.025,0.984 ± 0.03,0.924 ± 0.046,0.876 ± 0.025,0.8484 ± 0.0036,0.837 ± 0.015
FARS2 (UniProt O95363),0.9733 ± 0.0048,0.856 ± 0.13,0.943 ± 0.01,0.9111 ± 0.0032,0.919 ± 0.033,0.876 ± 0.029
UniProt P51608-2|P51608|A0A087WXF0,1.04 ± 0.023,1.06 ± 0.016,1.04 ± 0.046,1.07 ± 0.019,1.07 ± 0.028,1.15 ± 0.042
SSR4 (UniProt P51571),0.998 ± 0.014,0.961 ± 0.064,0.988 ± 0.019,0.977 ± 0.027,0.998 ± 0.011,0.981 ± 0.037
STAMBP (UniProt O95630),1.02 ± 0.02,0.993 ± 0.012,0.995 ± 0.03,0.984 ± 0.018,0.964 ± 0.033,0.948 ± 0.06
CAPZA2 (UniProt P47755),1.01 ± 0.013,0.966 ± 0.02,0.9851 ± 0.0046,0.9821 ± 0.0042,1.004 ± 0.0091,0.986 ± 0.017
RBM5 (UniProt P52756),1.05 ± 0.026,1.072 ± 0.0062,1.09 ± 0.038,1.06 ± 0.071,1.06 ± 0.061,1.1 ± 0.071
IGFBP2 (UniProt P18065),1.03 ± 0.034,1.03 ± 0.058,1.01 ± 0.067,0.966 ± 0.0077,0.991 ± 0.021,0.957 ± 0.014
USP8 (UniProt P40818),1.036 ± 0.0058,1.05 ± 0.033,1.048 ± 0.0058,0.997 ± 0.015,0.996 ± 0.042,1.01 ± 0.033
CIAO1 (UniProt O76071),1.02 ± 0.021,0.986 ± 0.024,1.01 ± 0.053,1.01 ± 0.044,1 ± 0.021,0.978 ± 0.028
UniProt P54136|P54136-2,0.957 ± 0.051,0.888 ± 0.14,0.92 ± 0.1,0.92 ± 0.097,0.945 ± 0.13,0.894 ± 0.16
UQCRB (UniProt P14927),0.9813 ± 0.003,1.07 ± 0.082,0.954 ± 0.025,0.969 ± 0.018,0.935 ± 0.0015,0.933 ± 0.023
PARP1 (UniProt P09874),1.06 ± 0.018,1.09 ± 0.05,1.21 ± 0.016,1.39 ± 0.027,1.51 ± 0.071,1.59 ± 0.11
UniProt P49005|F8W8R3,0.977 ± 0.021,0.947 ± 0.059,0.973 ± 0.027,0.929 ± 0.011,0.9339 ± 0.0057,0.925 ± 0.037
UniProt P43155|P43155-2|P43155-3,0.974 ± 0.057,0.965 ± 0.011,1 ± 0.032,1.01 ± 0.086,1.01 ± 0.061,1.01 ± 0.077
ITGA2 (UniProt P17301),0.9944 ± 0.0014,1.02 ± 0.084,0.988 ± 0.024,1.019 ± 0.0071,1.01 ± 0.025,1.04 ± 0.011

Target,NP40-soluble protein abundance (concentration: 1mM),NP40-soluble protein abundance (concentration: 2mM),NP40-soluble protein abundance (concentration: 4mM),NP40-soluble protein abundance (concentration: 6mM),NP40-soluble protein abundance (concentration: 8mM),NP40-soluble protein abundance (concentration: 10mM)
UniProt P08559|P08559-3|P08559-4|P08559-2,0.979 ± 0.13,0.94 ± 0.13,0.925 ± 0.13,0.923 ± 0.17,0.95 ± 0.12,0.965 ± 0.15
SH3BGRL (UniProt O75368),0.939 ± 0.027,0.966 ± 0.028,0.888 ± 0.013,0.937 ± 0.031,0.907 ± 0.015,0.897 ± 0.033
UniProt P25398,0.934 ± 0.016,0.955 ± 0.044,0.869 ± 0.053,0.872 ± 0.033,0.81 ± 0.054,0.847 ± 0.049
PSMB4 (UniProt P28070),0.931 ± 0.043,0.905 ± 0.048,0.918 ± 0.096,0.971 ± 0.046,0.968 ± 0.071,1 ± 0.13
RBM34 (UniProt P42696),1.07 ± 0.069,1.12 ± 0.044,1.15 ± 0.082,1.23 ± 0.12,1.23 ± 0.12,1.36 ± 0.16
POLR1A (UniProt O95602),1 ± 0.017,1 ± 0.086,1.07 ± 0.1,1.08 ± 0.12,1.07 ± 0.14,1.11 ± 0.14
ARL3 (UniProt P36405),0.9899 ± 0.0033,0.945 ± 0.031,0.995 ± 0.048,0.988 ± 0.052,1.03 ± 0.041,0.99 ± 0.042
MYL6B (UniProt P14649),1.02 ± 0.042,1.1 ± 0.053,1.01 ± 0.034,0.987 ± 0.051,0.925 ± 0.041,0.962 ± 0.019
PYGB (UniProt P11216),1.06 ± 0.1,1.09 ± 0.15,1.35 ± 0.14,1.43 ± 0.17,1.54 ± 0.24,1.47 ± 0.24
SLC2A1 (UniProt P11166),1.015 ± 0.005,0.999 ± 0.042,1.02 ± 0.055,0.998 ± 0.029,1.01 ± 0.032,1.01 ± 0.053
PSMC4 (UniProt P43686),0.906 ± 0.041,0.921 ± 0.06,0.885 ± 0.08,0.871 ± 0.079,0.866 ± 0.082,0.859 ± 0.1
UniProt Q12974|Q12974-4,1.04 ± 0.032,1.022 ± 0.0039,0.956 ± 0.027,0.996 ± 0.025,1.02 ± 0.029,0.988 ± 0.02
UniProt P62857,0.941 ± 0.041,0.993 ± 0.078,0.919 ± 0.069,0.837 ± 0.071,0.74 ± 0.057,0.847 ± 0.092
DLAT (UniProt P10515),0.959 ± 0.23,0.904 ± 0.2,0.904 ± 0.31,0.877 ± 0.31,0.899 ± 0.27,0.923 ± 0.31
UniProt Q12769|G3V198,1 ± 0.024,0.9518 ± 0.0046,0.9433 ± 0.006,0.9621 ± 0.0016,0.99281 ± 0.00096,0.991 ± 0.019
TXLNA (UniProt P40222),1.04 ± 0.059,1.17 ± 0.13,1.08 ± 0.14,1.21 ± 0.15,1.35 ± 0.046,1.2 ± 0.2
UniProt O95786|O95786-2,0.996 ± 0.051,0.944 ± 0.035,0.978 ± 0.022,0.942 ± 0.017,0.967 ± 0.021,0.933 ± 0.029
VASP (UniProt P50552),1.02 ± 0.03,1.09 ± 0.078,1.03 ± 0.033,1.01 ± 0.015,0.999 ± 0.046,0.9961 ± 0.0094
GCLC (UniProt P48506),0.993 ± 0.027,0.928 ± 0.043,0.976 ± 0.033,0.941 ± 0.014,0.963 ± 0.029,0.922 ± 0.02
UniProt Q10589|Q10589-2,1.0272 ± 0.00052,1.04 ± 0.011,1.03 ± 0.025,1.03 ± 0.028,1.05 ± 0.056,1.04 ± 0.048
